# From PubChem BioAssay
# Only some compounds are listed: those with a hit (about 6.5% of all), similar ones and a draw of the others.
# VACV Venus inh – vaccinia inhibition (Venus reporter); Vaccinia virus Venus reporter expression, fluorescence; Potency, µM (top dose mostly 36.5 µM), for the others: at the highest dose activity change, negative = inhibition, most hits filed as inhibitors; 0.46% of 330,000 active; AID 720580; calls by dose curve; tested in A549 cells; also: potency is read from the fitted curve at half-maximal effect; nearly all actives have a fitted effect of over 30% in size
# HCMV inh – inhibitors of human cytomegalovirus | HFF cells, HCMV-luciferase reporter, 72 h; active compounds read low | activity change, negative = inhibition, % at 57.5 µM | 4.5% of 410,000 active; in the data active = activity change below about -60%; inconclusive = no clear call, values can overlap the other calls; inactive = above about -39%
#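 Screen run at 2 compound doses on HFFs infected with reporter HCMV, MOI 1 PFU/cell. Luciferase activity from cell lysates at 72 h post infection gave inhibition relative to buffer-only and Salinomycin wells.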
# VACV mCherry inh – inhibitors of vaccinia virus infection (mCherry reporter signal) | Vaccinia virus mCherry reporter infection, fluorescence | Potency, µM (titrated, usually from 36.5 µM), for the others: at the highest dose activity change, negative = inhibition, most hits filed as inhibitors | 0.63% of 310,000 active | AID 720579; calls by dose curve; tested in A549 cells; also: potency is read from the fitted curve at half-maximal effect; nearly all actives have a fitted effect of over 35% in size
# Lassa entry inh – Lassa virus entry inhibition | Lassa virus pseudotype entry inhibition, cell reporter | Potency, µM (highest dose often 37.9 µM), for the others: top-dose activity change, negative = inhibition, most hits filed as inhibitors | 1.2% of 300,000 active | AID 540256; calls by dose curve; tested in HEK293 cells; also: potency is read from the fitted curve at half-maximal effect; nearly all actives have a fitted effect of over 50% in size
# MARV entry inh – blocks Marburg virus binding to or entry into cells; Marburg virus pseudotyped entry inhibition, cell reporter; Potency, µM (doses to about 37.8 µM), inactives show top-dose activity change, negative = inhibition, most hits filed as inhibitors; 1.8% of 300,000 active; AID 540276; calls by dose curve; tested in HEK293 cells; also: potency is read from the fitted curve at half-maximal effect
# FMDV antiviral – antivirals against foot and mouth disease virus; FMDV antiviral cell-based qHTS; AID 1159524; Potency, µM (doses to about 57.9 µM), inactives show at the top dose activity change, negative = inhibition, actives largely listed as inhibitors; 1.2% of 410,000 active; calls by dose curve; tested in HEK293T cells; also: read-out not given here; potency is read from the fitted curve at half-maximal effect; nearly all actives have a fitted effect of over 45% in size
# * = called active by the depositor; i = inactive; ? = inconclusive; . = not tested or not shown; [ ] = another dose, or the depositor's remark. % is scaled to controls: 0 for no effect and ±100 for the full control effect.
SMILES,VACV Venus inh,HCMV inh,VACV mCherry inh,Lassa entry inh,MARV entry inh,FMDV antiviral
C[C@H](CO)N1C[C@H](C)[C@H](CN(C)Cc2ccc(-c3ccccc3)cc2)Oc2ccc(NS(=O)(=O)c3ccccc3)cc2CC1=O,10µM*,.,?,.,.,?
CCOc1ccc(C2c3c(-c4cc(C)ccc4O)n[nH]c3C(=O)N2Cc2cccnc2)cc1OCC (configuration not stated),-1%,-10,-8%,?,?,-18%
CC1=NN(c2nc(-c3ccc(C)cc3)cs2)C(=O)C1N=Nc1ccccc1O (configuration not stated),438%,-102*,1%,?,?,-21%
COC(=O)C1=C(c2ccc(F)cc2OCc2ccccc2)C[C@@H]2CC[C@H]1N2C(=O)NCc1ccc(F)cc1,-26%,-20,-32%,.,.,-31%
COc1ccc(Nc2cc(C)c3cc(NC(=O)COc4cccc(C)c4)ccc3n2)cc1,?,-39,?,?,.,35µM*
COc1ccc(OC)c(C(c2nnnn2C2CCCC2)N2CCN(c3ccccc3)CC2)c1 (configuration not stated),-31%,-6,.,?,10µM*,-5%
Cc1noc(C)c1COc1ccccc1C(=O)N1CCN(S(=O)(=O)c2ccc(C(C)C)cc2)CC1,-13%,-75*,-12%,.,.,?
Cc1cccc2sc(N(Cc3cccnc3)C(=O)C3COc4ccccc4O3)nc12 (configuration not stated),-17%,?,i,14%[46.1 µM],.,-9%
O=C(c1cccnc1)C1CCCN(Cc2ccc3c(c2)CN(C(=O)c2cccc(Cl)c2)CCO3)C1 (configuration not stated),-16%,.,-14%,.,.,-27%
O=C(CSc1nc(-c2ccccc2)c(-c2ccccc2)[nH]1)Nc1ccc2c(c1)OCO2,-27%,-68*,-27%,?,?,-18%
O=C(/C=C/c1ccco1)NC(=S)Nc1cc(-c2nc3ccccc3s2)ccc1Cl,-29%,280,i,-23%,?,6%
COc1ccc(/C=C2\SC(=S)N(CCC(=O)N3CCCCC3)C2=O)cc1,-6%,-20,-15%,15%,?,0%
CC(C)(C)c1ccc(OCC(=O)N(Cc2ccco2)Cc2ccccc2F)cc1,-2%,14,-5%,-14%[46.1 µM],?,0%
COC(=O)c1ccccc1C(=O)NCC1Cc2cc(-c3nc(C)cnc3C)ccc2O1 (configuration not stated),-1%,.,-3%,.,.,-3%
CCC(=O)N1CCc2cc(S(=O)(=O)NC(Cc3ccccc3)C(=O)Nc3ccc(C)cc3)ccc21 (configuration not stated),-11%,-8,-10%,17%[46.1 µM],5%[46.1 µM],4%
O=c1nc(/C=C/c2cc([N+](=O)[O-])ccc2Cl)cc(C(F)(F)F)[nH]1,.,-68*,.,-17%,-30%,0%
Nc1sc(-c2ccccc2)n[n+]1Cc1cccc2cccnc12,.,-99*,.,.,6%,-26%
Oc1cc(O)cc(/C=C/c2ccc(O)c(O)c2)c1,-16%,117,-25%,4.1µM*,?,?
COc1ccc(S(=O)(=O)/N=C2/NC(=O)/C(=C/c3ccco3)S2)cc1,-11%,14,i,12%,9%,46%
Cc1ccccc1CN1CCc2nnc(C(C)NC(=O)C3CCN(C)CC3)n2CC1 (configuration not stated),0%,.,i,.,.,4%
CCCN1CCc2c(sc(NC(=O)CCS(=O)(=O)c3ccccc3)c2C(=O)OC)C1,-28%,-9,?,-22%,?,-11%
CC(=O)c1ccc(N2CCN(C(=S)Nc3ccc(Oc4ccccc4)cc3)CC2)cc1,-24%,-63*,?,?,?,0%
COc1ccc(Br)cc1C(C[N+](=O)[O-])c1c(N)n(C)c(=O)n(C)c1=O (configuration not stated),.,-100*,.,.,.,?
Cc1c(O)ccc2c(CN3CCN(Cc4ccccc4)CC3)cc(=O)oc12,.,-62*,.,.,.,?
O=S1(=O)CCOCCCN1Cc1cccc(Cl)c1,-20%,.,-26%,.,.,.
SMILES,VACV Venus inh,HCMV inh,VACV mCherry inh,Lassa entry inh,MARV entry inh,FMDV antiviral
O=[N+]([O-])c1cccc(CN2CCN(Cc3ccc(Cl)cc3)CC2)c1,-10%,-77*,-14%,-21%,-1%[46.1 µM],?
COc1ccc(C2CC(c3ccc(Br)cc3)=NN2C(=O)CCC(=O)O)cc1OC (configuration not stated),-12%,-8,i,-20%[46.1 µM],-6%[46.1 µM],-9%
C[C@H]1CC[C@H]2C(=O)O[C@H](CO)CN2[C@@H]1c1ccc(Br)cc1,.,.,.,.,-20%[14.2 µM],.
O=C(NCCc1ccc(Cl)cc1)Nc1ccc(Cl)cc1,.,-39,.,.,.,17%
COc1ccccc1OCC(=O)/C=C1/N(C)c2ccccc2C1(C)C,-14%,21,-16%,-24%,19%[46.1 µM],?
COc1cc2nc(SCC(=O)NCc3ccco3)n(Cc3ccc(Cl)cc3)c(=O)c2cc1OC,.,-69*,.,?,?,6%
COc1ccc(CNC(=O)c2ccc(CS(=O)(=O)c3ccccc3OC)o2)cc1,-7%,-23,-8%,-8%[46.1 µM],.,-13%
Brc1ccc(CN2CCCc3nc(-c4ccccc4)ccc32)cc1,.,-81*,.,.,.,.
CCc1ccc(-c2cc(C(=O)N3N=C(C(F)F)CC3(O)C(F)F)c3ccccc3n2)cc1 (configuration not stated),.,-87*,.,-7%,?,6%
COc1ccc(NC(=O)/C(C#N)=C/c2c(C)nn(-c3ccc(F)cc3)c2Cl)cc1OC,.,-15,.,?,?,22µM*
CCOC(=O)c1ccc(NC(=O)CC2Nc3ccccc3NC2=O)cc1 (configuration not stated),-6%,-12,-4%,-13%[46.1 µM],?,2%
CCCCOc1ccc(C2c3c(-c4ccccc4O)n[nH]c3C(=O)N2Cc2ccncc2)cc1OC (configuration not stated),-22%,7,-16%,?,?,8%
CCN(c1ccccc1)c1nc(=O)c2cccnc2s1,.,-39,.,.,.,23%
CCN(Cc1ccccc1)S(=O)(=O)c1ccc(-c2coc(C)n2)cc1,0%,-3,2%,-3%[46.1 µM],.,-15%
COc1ccc(CCNC(=O)/C=C\c2ccccc2)cc1OC,-12%,?,-14%,1%,0%,0%
COc1ccccc1NS(=O)(=O)c1cc(NC(=O)c2[nH]c(C)c(C(C)=O)c2C)ccc1N1CCOCC1,.,-90*,.,.,.,16%
CC1CCCN(C(=O)COc2ccc(Nc3ccccc3)cc2)C1 (configuration not stated),-8%,-32,5%,-6%,?,5%
C=C1C(=O)C2=CC1CCC(=O)C1(C)CCC(OC(C)=O)C(C)(C)C1CC2O (configuration not stated),4µM*,-99*,2.5µM*,13µM*,?,7.9µM*
C(=C\c1nccc2ccccc12)/c1ccc(N2CCOCC2)cc1,-17%,.,-26%,.,.,.
CCCN(CC1CC1)c1nc(N)c2c(N)nc(OC)cc2c1C#N,?,-14,11µM*,-20%,?,?
CN(C)Cc1csc(NC(=O)Nc2ccccc2C(C)(C)C)n1,-9%,-76*,-12%,.,.,-14%
CCCn1c(NCc2ccccc2NS(=O)(=O)c2ccc(C)cc2)nc2ccccc21,?,-26,?,?,6.3µM*,15%
CCc1nc(C)cn1S(=O)(=O)c1ccc([N+](=O)[O-])cc1,-4%,-15,-15%,11%,-11%[46.1 µM],-14%
COc1ccc(OC)c(NC(=O)c2cc(-c3cc(C)ccc3O)n[nH]2)c1,11µM*,-2,10µM*,?,?,17%
COC(=O)C1=C(C)NC(C)=C(C(=O)OCCN(C)Cc2ccccc2)[C@@H]1c1cccc([N+](=O)[O-])c1,.,.,.,.,8.2µM*,.
